The record followed here is PubChem BioAssay.

Experiment [1] has as its target Regulator of G-protein signaling 16 (Homo sapiens) (UniProt O15492). Put plainly: modulators of RGS–Galpha-o binding, primary screen, biochemical, multiplexed beads, flow cytometry, RGS4/7/8/16/19 (AID 1504).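 Note: fluorescently labeled Galpha-o bound to GDP with aluminium fluoride binding biotinylated RGS beads.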 Conditions: multiplexed bead flow cytometry, measured here: RGS16 interaction, at 10 µM. (In flow cytometry, cells or beads pass a laser one at a time.)
For experiment [2], the target named is Regulator of G-protein signaling 19 (Homo sapiens) (UniProt P49795). The experiment is described as above. Conditions: multiplexed bead flow cytometry, measured here: RGS19 interaction, at 10 µM.
Experiment [3] has as its target Regulator of G-protein signaling 7 (Homo sapiens) (UniProt P49802). The experiment is described as above. Conditions: multiplexed bead flow cytometry, measured here: RGS7 interaction, at 10 µM.
Experiment [4] has as its target Regulator of G-protein signaling 8 (Homo sapiens) (UniProt P57771). The description is as above. Particulars: multiplexed bead flow cytometry, measured here: RGS8 interaction, at 10 µM.
Experiment [5] is described as follows: disruption of biotin probe capture by avidin, counter-screen for RGS protein interaction modulators, biochemical, flow cytometry, bead-based (AID 1783;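 active = inhibition above 50%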;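 note: median green fluorescence of gated singlet beads compared with DMSO control wells; 0% = DMSO wells and 100% = complete loss of bead fluorescence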). Conditions: streptavidin beads, fluorescein-biotin binding; at 10 µM, stronger effect = higher value.
The target in experiment [6] is Guanine nucleotide-binding protein G(o) subunit alpha (Homo sapiens) (UniProt P09471). Put plainly: RGS8-Galphao binding modulators, confirmation, biochemical, multiplexed bead flow cytometry, single concentration (AID 1836; in the data active = binding response below about 72% or above about 130%; inactive = in between;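 note: Galphao activated as GDP AlF4 complex before binding bead RGS8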). Conditions: bead-based flow cytometry RGS8-Galphao binding, fluorescence; at 10 µM; actives lie on both sides.
Sequence of Guanine nucleotide-binding protein G(o) subunit alpha (Homo sapiens) (P09471 whole entry, looked up): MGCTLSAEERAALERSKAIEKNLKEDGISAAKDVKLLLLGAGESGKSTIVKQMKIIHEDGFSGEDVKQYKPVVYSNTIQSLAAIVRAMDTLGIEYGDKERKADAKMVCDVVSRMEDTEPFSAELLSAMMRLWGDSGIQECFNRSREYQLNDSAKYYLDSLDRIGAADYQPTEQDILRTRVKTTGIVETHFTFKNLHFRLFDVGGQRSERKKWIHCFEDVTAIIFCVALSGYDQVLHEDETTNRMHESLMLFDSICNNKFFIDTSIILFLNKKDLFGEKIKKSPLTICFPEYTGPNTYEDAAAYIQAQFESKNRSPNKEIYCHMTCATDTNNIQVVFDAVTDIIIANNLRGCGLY
The target is the same in experiment [7]. Put plainly: RGS7-Galphao binding modulators, confirmation, biochemical, multiplexed bead flow cytometry, single concentration (AID 1837; in the data active = response below about 75% or above about 130%; inactive = in between;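 note: fluorescent Galphao activated with GDP and aluminum fluoride binding bead-coupled RGS7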). Particulars: bead-based flow cytometry RGS7-Galphao binding; at 10 µM; actives lie on both sides.
Experiment [8] concerns the target Regulator of G-protein signaling 16 (Homo sapiens) + Guanine nucleotide-binding protein G(o) subunit alpha (Homo sapiens) (UniProt O15492+P09471). Put plainly: modulators of RGS16-Galphao protein binding, confirmation, biochemical, single concentration, multiplexed bead flow cytometry (AID 1838).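 Note: Galphao activated as the GDP aluminium fluoride complex binding bead-coupled RGS16.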 Conditions: bead-based flow cytometry, at 10 µM, actives lie on both sides.

Experiment [9] concerns the target Guanine nucleotide-binding protein G(o) subunit alpha (Homo sapiens) (UniProt P09471). Description: modulators of RGS4-Galphao protein binding, confirmation, biochemical, single concentration, multiplexed bead flow cytometry (AID 1840; in the data active = binding response below about 74% or above about 130%; inactive = in between). Particulars: at 10 µM, actives lie on both sides.
Experiment [10] has as its target Guanine nucleotide-binding protein G(o) subunit alpha (Homo sapiens) + Regulator of G-protein signaling 19 (Homo sapiens) (UniProt P09471+P49795). Description: regulators of RGS19-Galphao binding, confirmation, biochemical, single point, multiplexed bead flow cytometry (AID 1841; in the data active = response below about 50% or above about 160%; inactive = in between;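 note: 100% = no compound control and 0% = blank background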). Conditions: bead-based flow cytometry RGS19-Galphao binding; at 10 µM; actives lie on both sides.

Structures are written as SMILES. This is one part of the list. Active and inactive are the calls of the source. Cut-off read from the data, not from the text of the source, unless noted: active = response below about 74% or above about 130%; inactive = in between.

Sequence of Guanine nucleotide-binding protein G(o) subunit alpha (Homo sapiens) + Regulator of G-protein signaling 19 (Homo sapiens) (P09471 whole entry, looked up): as above
Sequence of Guanine nucleotide-binding protein G(o) subunit alpha (Homo sapiens) + Regulator of G-protein signaling 19 (Homo sapiens) (P49795 whole entry, looked up): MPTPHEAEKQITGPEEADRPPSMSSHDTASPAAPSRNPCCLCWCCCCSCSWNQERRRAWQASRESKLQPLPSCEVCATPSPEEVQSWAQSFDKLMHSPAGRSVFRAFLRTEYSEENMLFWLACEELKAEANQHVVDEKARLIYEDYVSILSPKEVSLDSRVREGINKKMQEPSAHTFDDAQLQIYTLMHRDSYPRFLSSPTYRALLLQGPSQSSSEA
Sequence of Regulator of G-protein signaling 16 (Homo sapiens) + Guanine nucleotide-binding protein G(o) subunit alpha (Homo sapiens) (O15492 whole entry, looked up): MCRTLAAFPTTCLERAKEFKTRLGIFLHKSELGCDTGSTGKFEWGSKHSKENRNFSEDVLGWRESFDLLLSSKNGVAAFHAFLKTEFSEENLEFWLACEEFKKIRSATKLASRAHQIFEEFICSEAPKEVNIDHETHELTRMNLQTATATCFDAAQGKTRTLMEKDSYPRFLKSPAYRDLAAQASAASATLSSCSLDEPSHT
Sequence of Regulator of G-protein signaling 16 (Homo sapiens) + Guanine nucleotide-binding protein G(o) subunit alpha (Homo sapiens) (P09471 whole entry, looked up): as the sequence (P09471 whole entry, looked up) above

By inhibition is commonly meant the drop in the measured response relative to a control, in per cent. For `CC(=O)N1CC[n+]2c(-c3ccc([N+](=O)[O-])cc3)csc21`, the RGS16–Galpha-o binding response in experiment [1] turned out to be 12.8%. Besides, the RGS19–Galpha-o binding response in [2] worked out at 114%. For the same compound, in [3], the RGS7–Galpha-o binding response stood at 102%. Moreover, in experiment [4], the RGS8–Galpha-o binding response was determined as 63.1%. Moreover, the inhibition in [5] is -0.8% (inactive). The binding response (% of control) in experiment [6] is 80.5% (inactive); in experiment [9], 66.7% (active). The response (percent of control binding) in [7] was 67.2% (active); in experiment [10], 62.5% (inactive). Besides, the response (% of control binding) in experiment [8] was 58% (active).

Regarding `Oc1ccc(-c2onc3ccc(Cl)cc23)cc1`, the RGS16–Galpha-o binding response in experiment [1] was determined as 415%. The RGS19–Galpha-o binding response in experiment [2] turned out to be 108%. The RGS7–Galpha-o binding response in experiment [3] is 110%. This compound also gave an RGS8–Galpha-o binding response in experiment [4] of 144%. Also, the inhibition in experiment [5] is 0% (inactive). Besides, the binding response (% of control) in experiment [6] is 92.4% (inactive); in experiment [9] it was 89% (inactive). Also, the response (percent of control binding) is 89.7% (inactive) in [7] and 79.4% (inactive) in experiment [10]. Moreover, the response (% of control binding) in experiment [8] is 91.4% (inactive).

In the case of `C=CCn1c(Cn2nnc3ccccc32)nnc1SCC(=O)N/N=C/c1cc(Br)cc(OC)c1O`, the RGS16–Galpha-o binding response in [1] was -35.2%. Besides, in experiment [2], the RGS19–Galpha-o binding response came to 144%. In addition, the RGS7–Galpha-o binding response in experiment [3] is -19.4%. The same compound gave an RGS8–Galpha-o binding response in experiment [4] of 5.17%.

In the case of `COc1ccc(C(=O)COC(=O)c2ccc3ccccc3n2)cc1`, in experiment [1], the RGS16–Galpha-o binding response was -0.98%. In addition, in experiment [2], the RGS19–Galpha-o binding response was determined as 167%. For the same compound, in experiment [3], the RGS7–Galpha-o binding response turned out to be 39%. For the same compound, in [4], the RGS8–Galpha-o binding response was determined as 28.9%. In addition, in experiment [5], the inhibition is -1% (inactive). The binding response (% of control) in experiment [6] is 95.5% (inactive); in experiment [9] it was 92.6% (inactive). Also, the response (percent of control binding) was 86.7% (inactive) in experiment [7] and 93.7% (inactive) in [10]. The response (% of control binding) in [8] is 95.4% (inactive).

For `O=C(NCc1ccc(F)cc1)C1CCC(CNc2c(N3CCOCC3)c(=O)c2=O)CC1` (configuration not stated), the RGS16–Galpha-o binding response in [1] was found to be 3.97%. The RGS19–Galpha-o binding response in experiment [2] was 357%. Further, in [3], the RGS7–Galpha-o binding response was -657%. In experiment [4], the RGS8–Galpha-o binding response was 8.33%. The inhibition in [5] is 0% (inactive). The binding response (% of control) in experiment [6] and in experiment [9] was 101% (inactive) in each case. The figures for the response (percent of control binding) in [7] and in [10] were 100% (inactive) and 98.1% (inactive), respectively. The response (% of control binding) in [8] was 98.7% (inactive).

Take `CCCC(=O)n1nc(-c2ccccc2)nc1N`: the RGS16–Galpha-o binding response in experiment [1] is 14.9%. For the same compound, the RGS19–Galpha-o binding response in experiment [2] is -92.7%. Further, the RGS7–Galpha-o binding response in experiment [3] worked out at 23.4%. In addition, the RGS8–Galpha-o binding response in experiment [4] stood at 20.9%.

`O=C(CN1CCCCC1)N1c2ccccc2Sc2ccc(C(F)(F)F)cc21`: the RGS16–Galpha-o binding response in [1] is -6.83%. For the same compound, in [2], the RGS19–Galpha-o binding response came to 241%. The RGS7–Galpha-o binding response in [3] turned out to be 27.5%. In experiment [4], the RGS8–Galpha-o binding response is 22.7%.

Regarding `Cn1c(=O)c2c(n(Cc3ccccc3)c1=O)NC(=O)C2CC(=O)N1CCc2ccccc2C1` (configuration not stated), the RGS16–Galpha-o binding response in experiment [1] was -1.02%. Also, the RGS19–Galpha-o binding response in [2] was found to be 241%. Also, the RGS7–Galpha-o binding response in experiment [3] was found to be 13.5%. Moreover, the RGS8–Galpha-o binding response in experiment [4] amounted to 12.1%. Moreover, in experiment [5], the inhibition was 0.9% (inactive). In addition, the results for the binding response (% of control) in [6] and in experiment [9] were 100% (inactive) and 105% (inactive), respectively. The response (percent of control binding) in [7] is 112% (inactive); in experiment [10], 102% (inactive). In addition, the response (% of control binding) in experiment [8] was 95.4% (inactive).

For the compound `CCCC1C(c2ccccc2)C(C#N)(C#N)C2(C#N)CC1(N)NC2=O` (configuration not stated), the RGS16–Galpha-o binding response in experiment [1] worked out at 178%. Besides, the RGS19–Galpha-o binding response in experiment [2] is 474%. Also, the RGS7–Galpha-o binding response in experiment [3] was 152%. In experiment [4], this compound returned an RGS8–Galpha-o binding response of 116%. Besides, the inhibition in experiment [5] was 0.8% (inactive). Moreover, the binding response (% of control) in experiment [6] and in experiment [9] was 103% (inactive) in each case. For the same compound, the response (percent of control binding) in [7] and in [10] was 105% (inactive) each time. The response (% of control binding) in experiment [8] was 102% (inactive).

Consider `Cc1cccc(S(=O)(=O)CC(=O)Nc2nc(-c3ccccc3)cs2)c1`, for which, in experiment [1], the RGS16–Galpha-o binding response was determined as 239%. Further, the RGS19–Galpha-o binding response in experiment [2] amounted to 101%. For the same compound, in [3], the RGS7–Galpha-o binding response was determined as 130%. In experiment [4], the RGS8–Galpha-o binding response was found to be 118%. For the same compound, the inhibition in experiment [5] is 1.7% (inactive). Moreover, the binding response (% of control) was 101% (inactive) in experiment [6] and 103% (inactive) in experiment [9]. Besides, the response (percent of control binding) is 106% (inactive) in experiment [7] and 105% (inactive) in [10]. Moreover, the response (% of control binding) in experiment [8] is 98.5% (inactive).
